Source: PubChem
The list is not random: actives were taken first. Their share in the collection is about 19%.
HT1080 IDH1KD tx – qHTS for induction of synthetic lethality in tumor cells producing 2HG: qHTS for the HT-1080-IDH1KD cell line; HT-1080 IDH1 knockdown viability, ATP luminescence, 48 h; 360,000 tested, 2% active; Potency, µM (top dose mostly 46.1 µM), for inactives: at the highest dose activity, negative = toxicity, most hits filed as cytotoxic;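 also: potency is read from the fitted curve at half-maximal effect; 0% = DMSO wells and -100% = cell-free medium wells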
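% activity derives from luminescence (CellTiter-Glo), normalised to DMSO and no-cell wells. HT-1080-IDH1KD cells, 750/well, had 48 h compound exposure at 37 °C.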
IL-1B inflam inh – qHTS for Inhibitors of Inflammasome Signaling: IL-1-beta AlphaLISA Primary Screen. THP-1 LPS/ATP IL-1B secretion, AlphaLISA, 16 h; active compounds read low. activity change, % at 57.5 µM. 360,000 tested, 4.7% active; in the data active = activity change below about -50%; inconclusive = mostly about -30% to -49%
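THP-1 cells pretreated 1 hr with compounds (up to 57.5 uM final), then stimulated with LPS (250 ng/mL final) plus ATP (1.25 mM final); secreted IL-1B measured by AlphaLISA after 16 hr, decreased signal indicating inhibition.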
ELG1 DNA repair – qHTS screen for small molecules that inhibit ELG1-dependent DNA repair in human embryonic kidney (HEK293T) cells expressing luciferase-tagged ELG1 | HEK293T ELG1-luciferase reporter, luminescence, 16 h; DNA damage induced by 5-fluorouridine | 330,000 tested, 2.3% active | AID 504467, 2011 | Potency, µM (doses to about 46.1 µM), inactives show top-dose activity change, negative = inhibition, actives largely listed as inhibitors; also: potency is read from the fitted curve at half-maximal effect; nearly all actives have a fitted effect of over 55% in size
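DMSO vehicle served as the neutral condition. Each well held 2,000 cells given 5-fluorouridine plus compound; after 16 hr at 37 °C/5% CO2, ONE-Glo was added and luciferase measured 30 min later.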
DT40 TDP1 no CPT – qHTS for Inhibitors of human tyrosyl-DNA phosphodiesterase 1 (TDP1): qHTS in cells in absence of CPT. DT40 Tdp1-/- hTDP1 cells, no CPT, ATP luminescence, 48 h. Potency, µM (top dose mostly 46.2 µM), for inactives: top-dose activity change, negative = growth inhibition, most hits filed as inhibitors. 420,000 tested, 15% active. AID 686978, 2013; also: potency is read from the fitted curve at half-maximal effect; nearly all actives have a fitted effect of over 55% in size
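Luminescent ATP content (CellTiter-Glo) served as the growth readout. Knockout chicken DT40 cells expressing human TDP1 were exposed to compounds without camptothecin for a minimum 48 hr at 37 °C.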
DT40 TDP1 CPT – qHTS for Inhibitors of human tyrosyl-DNA phosphodiesterase 1 (TDP1): qHTS in cells in presence of CPT; chicken DT40 Tdp1-/-;hTDP1 cells + 20 nM CPT, ATP luminescence, 48 h; Potency, µM (series often up to 46.2 µM), for the others: top-dose activity change, negative = growth inhibition, actives largely listed as inhibitors; 420,000 tested, 12% active; AID 686979, 2013; also: potency is read from the fitted curve at half-maximal effect; nearly all actives have a fitted effect of over 55% in size
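Cell growth measured by CellTiter-Glo luminescence after a minimum 48 h, 37 C compound exposure with 20 nM CPT in Tdp1-knockout DT40 cells stably expressing hTDP1, seeded 400/well; qHTS titration format.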
HT1080NT lethal – qHTS for induction of synthetic lethality in tumor cells producing 2HG: qHTS for the HT-1080-NT fibrosarcoma cell line; HT-1080-NT fibrosarcoma viability, CellTiter-Glo ATP luminescence, 48 h; Potency, µM (titrated, usually from 46.1 µM), inactives show top-dose activity, negative = less viability, hits mostly cytotoxic; 360,000 tested, 1.6% active;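 also: NT is the 2HG producing partner of a matched IDH1 knockdown line; potency is read from the fitted curve at half-maximal effect; 0% = DMSO-treated cells and -100% = media-only wells without cells; nearly all actives have a fitted effect of over 55% in size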
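Viability by CellTiter-Glo luminescence after 48 h compound exposure at 37C of HT-1080-NT cells (750/well, RPMI, 5% FBS). % activity scaled between DMSO wells and medium-only wells, then curve-fitted and categorized by curve class.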
* marks the source's active call; other numbers are inactive results; u = inconclusive; x = not tested or not shown. Unless noted, calls follow the shape of the dose curve; as a rule, active = well fitted curve in the direction sought with a large enough effect; inconclusive = small, poorly fitted or top-dose-only effect, or another doubt; inactive = no such curve, though single readings can be large; an effect the other way counts as inactive or inconclusive. Unless noted, % is scaled to controls: 0 for no effect and ±100 for the full control effect.

SMILES	HT1080 IDH1KD tx	IL-1B inflam inh	ELG1 DNA repair	DT40 TDP1 no CPT	DT40 TDP1 CPT	HT1080NT lethal
CCCC(=O)N1N=C(c2ccccc2)CC1c1cn(C)c2ccccc12 (stereo unspecified)	1%	-56*	u	u	u	5%
COc1ccc(OC)c(NC(=O)Cc2nn(C)c(=O)c3ccccc23)c1	-30%	46	u	16µM*	16µM*	-10%
Cc1ccc(C(=O)CSc2nc(C)cc(=O)[nH]2)cc1	-8%	27	u	-22%	u	-13%
COc1ccc(CCCN2CCC(CN3CCNC(=O)C3=O)CC2)cc1OC	8%	-1	x	-10%	u	10%
O=C(Nc1ccc2nc(SCC(=O)N3CCCC3)sc2c1)c1cccc(F)c1	x	x	x	15µM*	21µM*	x
Cc1cc(C)cc(N=Cc2[nH]c3ccc(Br)c(Cl)c3c2O)c1	u	15	0%	u	16µM*	u
CN(Cc1ccccc1)C(=O)COC(=O)c1cc([N+](=O)[O-])ccc1N1CCOCC1	-8%	-7	-1%	u	-3%	2%
COc1cccc(NC(=S)N(CCCN2CCCC2)Cc2cccn2Cc2ccc(Cl)cc2)c1	18µM*	u	7%	18µM*	u	21µM*
COc1cc(O)c(C(=O)CC(=O)c2ccncc2)c(OC)c1	7%	-6	x	-4%	-13%	5%
COc1ccc(Br)cc1CN1CCN(Cc2c[nH]c3ccccc23)CC1	21µM*	-74*	-18%	7.3µM*	4.6µM*	u
CC(C)C[C@@H](COCc1cccc(Cl)c1)N1CCN(C(=O)c2ccc(C(F)(F)F)cc2)CCC1=O	u	-50*	x	u	u	u
COc1ccc(-c2noc(CCC(=O)N3CCN(c4ccccc4Br)CC3)n2)cc1	-7%	-15	3%	-1%	4%	0%
CCOc1cccc(NC(=O)C2CC(=O)N(C)C(=Nc3cccc(F)c3)S2)c1 (stereo unspecified)	u	2	2%	18µM*	u	-30%
Cc1[nH]c2ccccc2c1C(=O)/C=C/c1ccccc1	u	-96*	u	u	u	u
CC(C)[C@H](N)C(=O)NC[C@H]1O[C@@H](n2cnc3c(N)ncnc32)[C@H](O)[C@@H]1O	7%	1	3%	-9%	-8%	8%
COc1cccc(/C=N\NC(=O)Cn2nnc3ccccc32)c1O	u	159	-6%	2.9µM*	3.7µM*	u
COc1ccc(CNc2nc(-c3ccc(OC)cc3)cc(C(F)(F)F)n2)cc1	x	x	x	5.8µM*	13µM*	x
COC(=O)c1ccc2c(=O)n3nc(Nc4ccc(F)cc4F)sc3nc2c1	x	x	x	6%	12%	x
CCNc1nc(NCC)n2c(SCC(=O)Nc3ccc(C)cc3Br)nnc2n1	-13%	-5	-6%	u	-28%	-5%
COc1cccc(C(=O)N2CCC(N3CC(C)OC(C)C3)CC2)c1 (stereo unspecified)	19%	0	-1%	3%	9%	15%
CCCCCCCCCCCCCCCCCC(=O)[O][Al]	x	x	x	-7%	0%	x
O=C(NCC1CCN(Cc2ccccc2F)CC1)Nc1cccc(Br)c1	u	-84*	-27%	16µM*	u	u
CCOc1ccc2oc(=O)cc(CN3CCN(Cc4ccccc4)CC3)c2c1	12%	1	u	23µM*	u	u
C#CCN1C=C(C(=O)OCC)C(C)N(Cc2ccccc2I)S1(=O)=O (stereo unspecified)	21µM*	63	u	8.2µM*	13µM*	u
COc1ccccc1-c1sc2ccccc2c1-c1ccc(OCCN2CCOCC2)cc1	u	8	-11%	13µM*	u	u
SMILES	HT1080 IDH1KD tx	IL-1B inflam inh	ELG1 DNA repair	DT40 TDP1 no CPT	DT40 TDP1 CPT	HT1080NT lethal
CC(C)CN1CCc2nc(Nc3ccc(F)cc3F)ncc2C1	x	x	x	u	-3%	x
Oc1cccc(Nc2ncnc3c2oc2ccccc23)c1	u	u	u	u	12µM*	-26%
CC(C)(C)c1ccc(OCC(=O)Nc2ccncc2)cc1	-15%	-16	-5%	u	u	-15%
Cc1ccc(-n2nc(C)c3c(C)c(CCC(=O)NCCCOC(C)C)c(C)nc32)cc1	-2%	20	-5%	u	23µM*	-5%
CCOC(=O)Cc1cc(-c2ccc(O)cc2)nc2ccc3ccccc3c12	u	1	0%	u	u	u
C=C[C@@H]1c2cc(C)ccc2N(S(=O)(=O)c2ccc(C)cc2)[C@H](c2ccccc2C(F)(F)F)C1(C#N)C#N	-2%	24	25%	u	8.2µM*	-17%
O=C(OC1CC2CC1[C@H]1CCCCN1C2=O)N1CCN(S(=O)(=O)c2ccccc2)CC1 (stereo partly specified)	7%	36	x	u	-24%	18%
COc1ccc(-n2nc(C(=O)NCC(=O)N3CCN(c4ccccc4OC)CC3)c3ccccc3c2=O)cc1OC	-1%	-12	16µM*	u	u	0%
COc1cccc(C(=O)OCC(=O)NCC2CCCO2)c1 (stereo unspecified)	17%	9	4%	-11%	-11%	11%
CCOC(=O)[C@]12CCCC=C1N(CCC1=CCCCC1)C(=O)[C@H](CC(=O)N1CCC(c3ccccc3)CC1)C2	u	-8	x	15µM*	u	u
NS(=O)(=O)c1ccc(N2N=C(c3ccccc3)CC2c2ccccc2Cl)cc1 (stereo unspecified)	u	-25	7%	-23%	-8%	-27%
CS(=O)(=O)c1cc(N2CCOCC2)ccc1CNC[C@H]1O[C@@H](n2cnc3c(=O)[nH]c(N)nc32)[C@H](O)[C@@H]1O	12%	0	x	32%	9%	8%
